# Source: PubChem BioAssay (National Center for Advancing Translational Sciences (NCATS))
# aSyn rescue: qHTS of alpha-syn Inhibitors; Yeast expressing alpha-synuclein, growth rescue, BacTiter-Glo, 24 h; Potency, µM (highest dose often 46.1 µM), for inactives: top-dose growth rescue (activation), most hits filed as activators; 370,000 tested, 0.14% active; note: potency is the fitted concentration of half-maximal effect; % of control where 0% means no effect; nearly all actives have a fitted effect of over 65% in size
#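 Screening used galactose-induced yeast with toxic alpha-synuclein levels, exposed to compound for 24 hr at 30 deg C. Cell growth, read with BacTiter-Glo luminescence, gave the measured signal.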
# TDP43 rescue: qHTS of TDP-43 Inhibitors | TDP-43 expressing yeast growth rescue, BacTiter-Glo, 24 h | Potency, µM (highest dose often 46.1 µM), for the others: at the highest dose growth rescue (activation), usual class: activators | 410,000 tested, 1.8% active | AID 652104, 2013; note: potency is the fitted concentration of half-maximal effect; % of control where 0% means no effect; nearly all actives have a fitted effect of over 50% in size
#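 Galactose-induced TDP-43 yeast, OD600=0.02, compound pinned; 24 hr, 30 deg C; BacTiter-Glo luminescence for growth. Inhibitors of TDP-43 toxicity read as activators.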
# CCT modulator: High-Throughput Screening for Modulators of Cytosolic Chaperonin Activity | purified chaperonin ATPase assay, HTRF ADP detection, 30 min | activity change, % (test concentration not listed), hits read low | 360,000 tested, 0.3% active; in the data active = activity change below about -30%; note: % is set by controls: 0 for no effect and ±100 for the full control effect
#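 ATPase activity: ADP formed was measured by HTRF Transcreener (665/615 nm ratio) after 30 min at 37 deg C with 10 uM ATP. Compounds screened at one 76 uM concentration against 40 or 20 nM TRiC in Tris pH 7.4/KCl/MgCl2/DTT buffer.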
# Anesthetic bind: qHTS Assay for Identification of Novel General Anesthetics. Potency, µM (highest dose often 77.5 µM), without a hit: at the top dose activity change, negative = displacement, actives largely listed as inhibitors. 350,000 tested, 0.074% active. AID 485281, 2010. apoferritin/1-aminoanthracene competitive binding, fluorescence. Ferritin light chain (Equus caballus), P02791; note: potency is the fitted concentration of half-maximal effect; % is set by controls: 0 for no effect and ±100 for the full control effect; nearly all actives have a fitted effect of over 20% in size
# Target sequence (P02791 2-175 limits assumed): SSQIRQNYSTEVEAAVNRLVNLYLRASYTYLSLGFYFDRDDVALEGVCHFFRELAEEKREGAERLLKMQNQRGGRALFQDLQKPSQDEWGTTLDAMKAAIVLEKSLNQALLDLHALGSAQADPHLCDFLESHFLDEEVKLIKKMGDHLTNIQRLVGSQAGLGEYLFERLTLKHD
#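 Read-out: endpoint 1-AMA fluorescence, excitation 380 nm and emission 535 nm, after compounds sit 10 min at room temperature with 10 uM horse-spleen apoferritin in 50% saturated 1-AMA/PBS. Values come from four-parameter Hill fits.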
# Mito fusion yeast: qHTS Assay for Small Molecule Inhibitors of Mitochondrial Division or Activators of Mitochondrial Fusion; S. cerevisiae fusion-defective mutant growth rescue, CellTiterGlo 48 h; Potency, µM (top dose mostly 46.1 µM), for the others: at the highest dose growth rescue (activation), actives largely listed as activators; 320,000 tested, 0.23% active; AID 485298, 2010; note: potency is the fitted concentration of half-maximal effect; % of control where 0% means no effect; nearly all actives have a fitted effect of over 45% in size
#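 Luminescent cell viability in 1536-well qHTS format served as the measure of rescued growth in ts fusion-mutant S. cerevisiae cultured on non-fermentable YPEG for 48 hours at 37C.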
# pAkt inh: HTS Assay for Inhibitors of Akt Phophorylation: Primary Screen | Neuro2A IGF-stimulated pAkt S473 HTRF, 20 min; active compounds read low | activity change, % for hits at 50 µM | 360,000 tested, 0.32% active; in the data active = activity change below about -80%; inconclusive = mostly about -51% to -80%; note: % is set by controls: 0 for no effect and ±100 for the full control effect
#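 Neuro2A cells (4,500/well, DMEM with 0.5% FBS) were treated with compound at a single 50 µM final concentration, stimulated with 6 nM IGF for 20 min at 37 °C, and lysed. Phospho-Akt Ser473 was read by HTRF as 665/615 ratio ×10^4.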
# * = called active by the depositor; i = inactive; ? = inconclusive; / = not tested or not shown; [ ] = remark or other dose. The list is not random: actives were taken first. Their share in the collection is about 2.5%. Unless noted, calls come from the whole dose curve; as a rule, active = well fitted curve in the direction sought with a large enough effect; inconclusive = small, poorly fitted or top-dose-only effect, or another doubt; inactive = no such curve, though single readings can be large; an effect the other way counts as inactive or inconclusive.
SMILES,aSyn rescue,TDP43 rescue,CCT modulator,Anesthetic bind,Mito fusion yeast,pAkt inh
COc1ccc(-c2nc(NC(=O)c3[nH]c(C)c(C(C)=O)c3C)sc2C)cc1,9%,35µM*,3,-8%,1%,i
Nc1ncnc2c1nc(Sc1ccc(Cl)cc1)n2[C@H]1OC2COP(=O)(O)O[C@H]2[C@@H]1O (some centres undefined),-4%,/,/,/,/,/
CCn1nc(-c2ccc(C)cc2)nc2c(=O)n(C)c(=O)nc1-2,-83%,/,/,/,/,/
CC1(CCC#N)N=C(SCCC#N)N(c2ccccc2)C1=O (centres undefined),-10%,7%,-2,-11%,1%,-117%*
S=C(NCc1ccc2[nH]c3c(c2c1)CCCC3)Nc1ccccc1,?,18µM*,0,-12%,?,i
CC(=O)c1sc2nc(-c3cccs3)ccc2c1N,8%,10µM*,-2,60%,2%,i
Cc1ccc2nc(-c3ccco3)c(CC(C)(C)C)n2c1,37%,11µM*,-2,/,/,i
O=C(Nc1c(Cl)cccc1Cl)c1cc(-c2cccc(O)c2)on1,/,16µM*,/,1%,/,/
CC(C)Cc1nnc(NC(=O)CSc2nc(=O)cc(N)n2-c2ccccc2)s1,0%,20%,0,5%,-5%,-114%*
CCCCCCCC(=O)N/N=C/c1ccc([N+](=O)[O-])o1,4%,20µM*,1,?,20µM*,i
COc1cc(/C=C2/SC(=S)N(Cc3ccccc3)C2=O)ccc1O,-13%,21%,2,-16%,-27%,i
CSc1ccc(S(=O)(=O)Nc2ccc(F)cc2)cc1,16%,13µM*,-1,2%,17%,i
COCCCNc1nc2ccccc2nc1NS(=O)(=O)c1ccc(Cl)cc1,-22%,-10%,1,-7%,14µM*,i
CCc1cccc(NC(c2nnc(-c3ccccc3)o2)c2ccc(F)cc2Cl)c1 (centres undefined),/,0%,/,-10%,/,/
CCc1ccc(C(=O)c2cn(CC(=O)Nc3cc(F)ccc3F)c3nc(C)ccc3c2=O)cc1,/,-33%,/,?,/,/
COc1ccc(CC(=O)N/N=C(\C)c2cccnc2)cc1,3%,-4%,-2,-19%,0%,i
Cc1ccc(C)c(NC(=O)CSc2nnc(CSc3nc(C)cc(C)n3)n2Cc2ccco2)c1,9%,3%,-2,?,11%,-91%*
COc1cc(C)c(C)cc1S(=O)(=O)Nc1cccc(-c2ccc(N3CCOCC3)nn2)c1,/,-16%,/,-17%,/,/
Cn1cc(C(=O)N2CCN(c3cccc(C(F)(F)F)c3)CC2)c2c3ccccc3n(C)c2c1=O,/,28µM*,/,0%,/,/
COC(=O)[C@@H]1CC2=CC(=O)CC[C@]2(C)[C@@]23O[C@@H]2C[C@@]2(C)[C@H](CC[C@@]24CCC(=O)O4)[C@@H]13,/,/,/,3%,/,/
COc1ccc(C(O)c2nc(-c3cccc(C(=O)O)c3)cs2)cc1 (centres undefined),5%,11%,1,/,/,/
COc1cc2nc(NC(=O)c3ccc(S(=O)(=O)N4CCOCC4)cc3)sc2cc1OC,0%,9%,/,80%,/,/
CCC(CC)COC(=O)C(C#N)c1nc2ccccc2nc1N1CCOCC1 (centres undefined),6%,20µM*,0,?,12%,i
COc1ccc(C/C(N)=N/OC(=O)Cc2ccccc2)cc1,-2%,16µM*,-1,-13%,2%,i
Cc1ccc(OCc2nnc(SCC(=O)c3ccccc3)n2-c2ccccc2)cc1,-14%,-16%,-56*,-16%,?,i
SMILES,aSyn rescue,TDP43 rescue,CCT modulator,Anesthetic bind,Mito fusion yeast,pAkt inh
Cc1ccc(C(C#N)c2ccc3c(C(F)(F)F)cc(C(F)(F)F)nc3n2)cc1 (centres undefined),-9%,-23%,-45*,?,8%,i
CCc1ccc2nc(N(Cc3cccnc3)C(=O)Cc3ccccc3)sc2c1,/,28µM*,/,-15%,/,/
Cc1[nH]c2ccc(C(=O)NC3CCC(C)CC3)cc2c1C (centres undefined),0%,-13%,-62*,7%,-3%,/
Cn1c2ccccc2c2c(C(=O)N3CCN(c4cccc(C(F)(F)F)c4)CC3)cn(C3CCCCC3)c(=O)c21,/,21%,/,49%,/,/
Cc1ccccc1N1C(=O)c2cccc3cccc(c23)C1=O,-22%,20µM*,1,-5%,3%,i
CCc1nn(CC(=O)N(CC)Cc2ccccc2)c(=O)c2cc3occc3n12,/,25%,/,?,/,/
CCOc1ccc(NC(=O)C2CC(=O)N(c3ccccc3F)C2)cc1 (centres undefined),-2%,-17%,1,1%,-3%,i
CNC(=S)NCCCCc1cnc[nH]1,/,/,/,-5%,/,/
O=C(c1ccc2c(=O)n(-c3ccccc3)c(=O)[nH]c2c1)N1CCN(Cc2cccs2)CC1,-14%,/,/,/,/,/
CCCC[C@H](NC(=O)[C@H](CO)NC(=O)[C@H](Cc1ccc(O)cc1)NC(=O)[C@H](CO)NC(C)=O)C(=O)N[C@@H](CCC(=O)O)C(=O)N[C@@H](Cc1cnc[nH]1)C(=O)N[C@H](Cc1ccccc1)C(=O)N[C@@H](CCCNC(=N)N)C(=O)N[C@@H](Cc1c[nH]c2ccccc12)C(=O)NCC(=O)N[C@@H](CCCCN)C(=O)N1CCC[C@H]1C(=O)N[C@H](C(N)=O)C(C)C,/,/,/,4%,/,/
NS(=O)(=O)c1ccc(CNS(=O)(=O)c2cc(Cl)ccc2Cl)cc1,-8%,-18%,-38*,3%,2%,i
CC(=O)C1=C(c2ccccc2)N(C(C)=O)n2c(nnc2C2CCCCC2)S1,/,0%,/,-6%,/,/
Cn1c(=O)c(C(=O)c2ccccc2)c(O)c2ccccc21,-28%,-52%,1,/,/,i
CN(C)N=Nc1ccc(/C=C2\C=Cc3ccccc32)cc1,-12%,/,/,/,/,/
CCSc1nnc(NC(=O)c2ccccc2C)s1,-9%,11µM*,0,-3%,?,i
CC(C)C(=O)NC(=O)C1CCCN1C(=O)/C=C/c1ccccc1 (centres undefined),/,/,/,-6%[15.3 µM],/,/
CCOc1cccc2sc(N3CCN(C(=O)C(C)(C)C)CC3)nc12,/,11µM*,/,0%,/,/
O=C(OCn1ncc(Cl)c(Cl)c1=O)c1ccc(C(F)(F)F)cc1,-17%,4µM*,-1,-10%,-18%,i
O=C(c1cccc2ccccc12)N1CCN(S(=O)(=O)c2ccccc2)CC1,8%,/,/,/,/,/
Fc1cccc(Cc2c(-c3ccco3)nc3c4ccccc4ccn23)c1,13%,35µM*,0,/,/,i
Cc1ccc(C(=O)OCn2ncc(Cl)c(Cl)c2=O)cc1,-33%,3.2µM*,0,?,-23%,i
